# PMC4552634, “A New Set of Chemical Starting Points with Plasmodium falciparum Transmission-Blocking Potential for Antimalarial Drug Discovery” (PLoS ONE, 2015)
# Hit rate of the full screen: of about 13,000 compounds, about 3,200 (25%) showed an effect of 50% or more. The list shows a part of the results.
# Tested on: P. falciparum stage V gametocytes
# Parameters: BacTiter-Glo ATP luminescence viability of purified stage V gametocytes in 384-well plates, per cent inhibition versus DMSO
# Conditions: 48 h, 5 µM; inhibitor
row,SMILES,% Inhibition [%]
1,COc1ccc(C2CCN(CCN3CCC(NC(=O)c4ccc(-c5cccc(C(F)(F)F)c5C(F)(F)F)cc4)CC3)CC2)c(OC)c1 [TCMDC-135427],-31.75
2,Cc1cc(C2NC(=O)c3ccccc3N2)c(C)n1-c1ccc2c(c1)OCO2 (centres unmarked) [TCMDC-125051],5.355
3,CC(=NNC(=S)NCCc1ccccc1)c1ccccn1 [TCMDC-124270],79.29
4,O=C(NCCCN1CCOCC1)c1cccc(Nc2nccc(Nc3ccc(Oc4ccccc4)cc3)n2)c1 [TCMDC-138604],68.84
5,CNc1ccc(CNCc2cccc(-c3ccc(-c4nc5ccc(C(F)(F)F)cc5[nH]4)cc3)c2)cc1 [TCMDC-132982],-73.95
6,Cc1noc(C)c1-c1cccc(CNCc2ccc(-c3ccc(-c4nc5cc(F)ccc5[nH]4)cc3)cc2)c1.O=C(O)C(F)(F)F [TCMDC-133057],12.39
7,COc1ccc2nccc([C@@H](O)CN3CCC(NCCOc4cccc(F)c4F)CC3)c2c1 [TCMDC-140644],24.45
8,Cc1ccc(C)c(NC(=O)Nc2ccc(C)c(-c3ccc(C(=O)Nc4ccncc4)cc3)c2)c1 [TCMDC-133703],-9.34
9,Cc1ccccc1Oc1ccc(Nc2ccnc(Nc3cccc(C(N)=O)c3)n2)cc1C(F)(F)F [TCMDC-138601],1.674
10,Cn1c(-c2ccccc2)cc2c3c(=O)cc(C(F)(F)F)[nH]c3ccc21 [TCMDC-123876],31.04
11,O=C(NCCCN1CCCCC1)c1cccc(Nc2nccc(Nc3ccc(Oc4ccccc4)cc3)n2)c1 [TCMDC-138605],-29.44
12,COc1ccc(N2CCN(CCc3ccc(NC(=O)c4ccc([N+](=O)[O-])cc4)cc3)CC2)c(OC)c1 [TCMDC-138185],-26.83
13,C=CCOC(=O)O[C@@H]1[C@@H](OC(=O)OCC=C)[C@@H](OC)O[C@H](COC(c2ccccc2)(c2ccccc2)c2ccccc2)[C@H]1OC(=O)OCC=C [TCMDC-139139],34.95
14,CCOc1ccc(Br)cc1/C=C/C(=O)Nc1ccc2c(c1)CCCN(C)C2 [TCMDC-134049],5.79
15,CC(=O)Nc1ccc(CN2CCc3ccc(NS(=O)(=O)c4cccc(OCc5ccc(Cl)cc5)c4)cc3CC2)s1 [TCMDC-132327],4.938
16,CCc1c(C)nc(-n2nc(C)cc2NC(=O)c2cccc3ccccc23)[nH]c1=O [TCMDC-124936],19.12
17,FC(F)(F)c1ccc2[nH]c(-c3ccc(-c4cccc(CNCc5cnn(-c6ccccc6)n5)c4)cc3)nc2c1.O=C(O)C(F)(F)F [TCMDC-132971],-20.04
18,COc1ccc2nccc(NC(=O)C3CCC(NCc4cnc(SC)c([N+](=O)[O-])c4)CC3)c2n1 (centres unmarked) [TCMDC-131238],93.77
19,CCOc1cc(CC)ccc1C1CCN(CCCCNC(=O)c2ccc(NC(=O)c3ccc(Cl)cc3)cc2)CC1 [TCMDC-138317],61.4
20,CN1CCC(NCc2ccc(-c3ccc(S(=O)(=O)NCc4ccccc4)cc3)cc2)CC1 [TCMDC-132227],101.8
21,CC1CCCN(Cc2cc(Cl)cc(Cl)c2O)C1 (centres unmarked) [TCMDC-125392],14.71
22,CCCNCc1ccc(-c2ccc(CN(CC3CCCO3)C(=O)COc3ccccc3Cl)cc2)nc1 (stereo not drawn) [TCMDC-141542],45.23
23,CC(C)CNCc1ccc(-c2cccc(CNc3ccc4ncccc4c3)c2)cc1 [TCMDC-140719],58.47
24,CC(C)(C)C(=O)Nc1ccc(N2CCN(C(c3ccccc3)c3ccccc3)CC2)c(Cl)c1 [TCMDC-133713],36.59

row,SMILES,% Inhibition [%]
1,CC1CCC(NC(=O)c2nn(-c3ccc(Cl)cc3)c(=O)c3ccccc23)CC1 (stereo not drawn) [TCMDC-124775],-0.9327
2,Fc1ccc2nc(-c3ccc(-c4ccc(CN5CCCCC5)cc4)s3)[nH]c2c1 [TCMDC-133897],-55.88
3,CO/C(=C\C=C\c1cc2cc(Cl)c(Cl)cc2[nH]1)C(=O)NCCCN1CCCC[C@@H]1C [TCMDC-139059],70.67
4,COc1ccc2nc(N(CCCn3ccnc3)C(=O)C=Cc3cccs3)sc2c1 [TCMDC-124926],-10.06
5,O=C(Nc1ccc(C(=O)N2CCN(CCN3CCN(c4cccc(C(F)(F)F)c4)CC3)CC2)cc1)c1ccc(OC(F)(F)F)cc1 [TCMDC-138147],-46.71
6,COc1cc2ncnc(Nc3ccc4nc(Cc5ccccc5)[nH]c4c3)c2cc1OC [TCMDC-137180],-12.69
7,COc1ccc2nccc([C@@H](O)CN3CCC(NCc4cc5ccccc5nn4)CC3)c2c1 [TCMDC-140972],-3.79
8,COc1ccc(C(=O)CCC(=O)N(CCSC(C)(C)C)Cc2ccc(-c3ccc(CNCCc4ccc(S(C)(=O)=O)cc4)cn3)cc2)cc1F [TCMDC-141517],33.86
9,NC(=O)c1ccc(C(=O)Nc2cccc(-c3ccc(-c4nc5ccc(C(F)(F)F)cc5[nH]4)cc3)c2)cc1 [TCMDC-132193],-16.46
10,CCOC(=O)c1cn(CC)c2cc(N3CCCCCC3)c(F)cc2c1=O [TCMDC-124160],58.45
11,Cc1cc(N[C@@H](Cc2ccccc2)C(=O)NCCc2ccccc2)nc(NCCc2ccc(F)cc2)n1 [TCMDC-134867],49.67
12,COc1cccc(C(=O)Nc2sc3c(c2C(N)=O)CCCC3)c1OC [TCMDC-123542],-31.1
13,O=C(/C=C/c1ccc(Br)cc1)NCCCCCN1CCC(c2c[nH]c3ccccc23)CC1 [TCMDC-139199],51.21
14,COc1ccc2nc(N=C3NC4(c5ccccc5)NC(=Nc5nc6ccc(OC)cc6[nH]5)NC4(c4ccccc4)N3)[nH]c2c1 (centres unmarked) [TCMDC-139632],-5.623
15,Cc1noc(C)c1S(=O)(=O)N(C)Cc1ccc(-c2ccc(Cl)cc2)o1 [TCMDC-125303],-57.93
16,CC(C)COc1ccc(Cl)cc1Cc1nc(-c2nc3c(CN4CCN(C)CC4)cccc3[nH]2)cs1 [TCMDC-132173],82.6
17,O=C(Nc1ccc(N2CCCCC2)c(Cl)c1)c1ncn[nH]1 [TCMDC-123528],3.564
18,CCN(CC)CCN(Cc1ccc(-c2ccc(C(F)(F)F)cc2)cc1)C(=O)Cn1c(CCc2cccc(F)c2F)nc(=O)c2cc(F)ccc21 [TCMDC-141096],73.36
19,O=C(Nc1ccc2c(c1)CCN(C1CCC1)CC2)c1cn(-c2ccccc2)nc1-c1ccccc1 [TCMDC-136083],54.47
20,O=C(O)C(F)(F)F.c1cc(-c2ccc(CNCc3ccsc3)cc2)cc(-c2nc3ccccc3[nH]2)c1 [TCMDC-132563],-10.09
21,CC(C)(C)c1ccc(CNC(=O)COc2ccc(-c3nnc(-c4cccc([N+](=O)[O-])c4)o3)cc2[N+](=O)[O-])cc1 [TCMDC-134986],-5.433
22,COc1cc(C=NNc2cc(C)nc3ccccc23)cc(OC)c1OC [TCMDC-123958],-11.67
23,OCC1CCN(Cc2ccc(-c3ccc(-c4nc5ccccc5[nH]4)cc3)cc2)CC1 [TCMDC-133927],-51.35
